# Screens: PubChem BioAssay, National Center for Advancing Translational Sciences (NCATS)
# Only some compounds are listed: those with a hit (about 5.5% of all), similar ones and a draw of the others.
# VP16 counter: Gal4-VP16 reporter inhibition counter-screen. Drosophila S2 Gal4-VP16 UAS-luciferase, luminescence, 20 h. Potency, µM (top dose mostly 53.6 µM), without a hit: at the top dose activity, negative = inhibition, hits mostly inhibitors. 3.5% of 310,000 active. AID 2546;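 also: Gal4-VP16 expression switched on by copper sulfate through the metallothionein promoter; % is scaled to controls: 0 for no effect and ±100 for the full control effect; nearly all actives have a fitted effect of over 50% in size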
# uPA generation: blocks generation of uPA at the cell surface; 0.31% of 330,000 active; cell surface uPA generation assay, qHTS; Potency, µM (highest dose often 38.3 µM), without a hit: top-dose activity change, negative = inhibition, usual class: inhibitors; active = well fitted inhibition curve with a large enough effect; inconclusive = small, poorly fitted or top-dose-only effect; inactive = no such curve, though single readings can be large or run the other way; tested in mouse RAW 264.7 cells; also: % is scaled to controls: 0 for no effect and ±100 for the full control effect; nearly all actives have a fitted effect of over 55% in size
# Mito fusion act: blocks mitochondrial division or promotes mitochondrial fusion; S. cerevisiae fusion-defective mutant growth rescue, CellTiterGlo 48 h; Potency, µM (doses to about 46.1 µM), for the others: at the top dose growth rescue (activation), most hits filed as activators; 0.23% of 320,000 active; AID 485298; also: % of control where 0% means no effect; nearly all actives have a fitted effect of over 45% in size
#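 S. cerevisiae fusion-defective temperature-sensitive mutants (e.g. fzo1-1, mgm1-5) grown 48 h at 37C in YPEG (ethanol/glycerol non-fermentable) medium with 23 nl compound per well; growth rescue read as CellTiterGlo luminescence.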
# Chronic BCR inh: chronic active BCR signaling inhibition | 0.05% of 340,000 active | ABC-DLBCL IkBa-CBG/CBR reporter, luminescence ratio, 4 h | Potency, µM (titrated, usually from 46.1 µM), without a hit: at the highest dose activity change, negative = inhibition, usual class: inhibitors | AID 493014; active = well fitted inhibition curve with a large enough effect in the signal ratio, with a control signal flat, not every such curve was filed as active; inconclusive = small, poorly fitted or top-dose-only effect, or effect the other way, or a change in a side signal; the % refers to the signal ratio;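 also: plate controls were basal doxycycline-induced cells for no effect and cells given 10 µM MG132 for full effect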
#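 Compounds up to 46 uM were incubated four hours with TMD8 cells whose green CBG68 luciferase is fused to IkappaBalpha; red CBR luminescence normalised the signal, and concentration-effect curves were fitted to fusion, red and ratio data.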
# RORgamma inh: ROR gamma (mouse) transcription inhibition; Drosophila S2 Gal4-RORgamma UAS-luciferase reporter, 20 h; P51450; Potency, µM (series often up to 53.6 µM), inactives show top-dose activity change, negative = inhibition, hits mostly inhibitors; AID 2551; 5.4% of 310,000 active; also: % is scaled to controls: 0 for no effect and ±100 for the full control effect; nearly all actives have a fitted effect of over 60% in size
# Target sequence (P51450 whole entry, looked up, the tested form may be a part): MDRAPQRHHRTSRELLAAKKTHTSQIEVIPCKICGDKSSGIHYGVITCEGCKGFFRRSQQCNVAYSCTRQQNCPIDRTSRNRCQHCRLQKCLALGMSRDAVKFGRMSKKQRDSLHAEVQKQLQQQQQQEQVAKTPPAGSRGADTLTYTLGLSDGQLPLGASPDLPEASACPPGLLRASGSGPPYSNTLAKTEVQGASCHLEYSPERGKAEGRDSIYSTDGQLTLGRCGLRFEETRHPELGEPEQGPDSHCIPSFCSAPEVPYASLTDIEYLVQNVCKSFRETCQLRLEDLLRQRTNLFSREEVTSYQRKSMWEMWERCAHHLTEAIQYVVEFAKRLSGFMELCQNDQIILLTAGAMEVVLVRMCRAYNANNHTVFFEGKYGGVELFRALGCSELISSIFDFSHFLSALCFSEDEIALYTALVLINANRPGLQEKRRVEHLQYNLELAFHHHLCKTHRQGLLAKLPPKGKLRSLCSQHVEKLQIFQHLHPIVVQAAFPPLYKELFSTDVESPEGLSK
#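 Stably transfected Drosophila Schneider cells are the test system, with ROR gamma fused to Gal4 and luciferase under UAS control; luminescence is read after 20 hr of 700 uM copper sulfate induction at ambient temperature.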
# Integrin act MD: activators of alpha7 integrin expression for muscular dystrophy. AID 624291. Potency, µM (series often up to 38.3 µM), inactives show at the top dose activation, hits mostly activators. 0.064% of 350,000 active. alpha7betagal myoblasts, beta-gal FDG fluorescence, 48 h;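 also: 100% = response of the positive control SU9516; nearly all actives have a fitted effect of over 60% in size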
#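 alpha7betagal+/- myoblasts (passage 13, 250/well) treated 48 h at 37C with compounds at 1:260 dilution of DMSO stock. Lysed, then beta-galactosidase activity read as FDG fluorescence (ex 480/em 540) after 30 min, with pre-read for autofluorescence.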
# * = called active by the depositor; ? = inconclusive; · = no result given; [ ] = remark or other dose. Unless noted, calls follow the shape of the dose curve; as a rule, active = well fitted curve in the direction sought with a large enough effect; inconclusive = small, poorly fitted or top-dose-only effect, or another doubt; inactive = no such curve, though single readings can be large; an effect the other way counts as inactive or inconclusive. Potency is read from the fitted curve at half-maximal effect.
SMILES,VP16 counter,uPA generation,Mito fusion act,Chronic BCR inh,RORgamma inh,Integrin act MD
N#CC1(NC(=O)CN2c3cccc4cccc(c34)S2(=O)=O)CCCCC1,·,3%,-2%,?,·,7%
COc1cccc(C(=O)N/N=C(/c2ccccc2)c2ccccn2)c1,0.14µM*,11%,-6%,0%,0.1µM*,-65%
Cc1nnc(NC(=O)CSc2nnc(-c3ccco3)o2)s1,5µM*,-2%,-12%,?,1.6µM*,-9%
Cc1ccc(-c2nc(-c3ccccc3)no2)c(Cl)c1,7.1µM*,?,5%,-12%,10µM*,3%
Cc1ccc(C(=O)N2CCc3ccccc32)o1,-18%,-8%,-3%,1%,?,12%
O=C(O)c1ccc2c(c1)C(=O)N([C@H](Cc1ccc3ccccc3c1)C(=O)O)C2=O,-3%,·,1%,-1%,-2%,·
O=S(=O)(c1ccccc1)N1CCC2(CC1)CN(Cc1ccccc1)C2,-13%,·,·,·,3%,·
O=C(Nc1ccc(NC(=O)c2ccccc2F)cn1)c1ccco1,13µM*,-15%,-7%,?,14µM*,6%
O=C(O)c1cc(N=Nc2ccc(-c3ccc(N=Nc4ccc(O)c(C(=O)O)c4)cc3)cc2)ccc1O,-7%,·,·,·,7%,·
CSc1cccc(NC(=S)N(CCN(C)C)C(C)c2ccccn2)c1 (stereo unspecified),?,3%,13%,-15%,18µM*,-26%
O=C(COC(=O)CNC(=O)c1ccccc1)NCCc1ccccc1,0%,8%,-1%,-1%,10µM*,2%
Cc1ccc(OCC(=O)N(C)CC(=O)Nc2ccc(Cl)c(C(F)(F)F)c2)c([N+](=O)[O-])n1,·,-3%,-6%,1%,·,7%
CN1CCN(S(=O)(=O)c2ccc(NC(=S)NC(=O)C3CCC3)cc2)CC1,-2%,1%,6%,4%,-6%,-3%
O=c1c2cc(Br)ccc2[nH]c(=S)n1Cc1cccnc1,?,-5%,1%,2%,1.1µM*,10%
Cc1nn(CC(C)C)c(Cl)c1C(=O)N(c1ccc(Cl)cc1F)S(C)(=O)=O,18%,-6%,-7%,?,7%,?
CCN(CC)c1ccc(S(=O)(=O)N2CCOCC2)cc1NC(=O)CN1CCc2ccccc2C1,-17%[10 µM],11%,1%,?,3.2µM*,6%
O=[N+]([O-])c1cc([N+](=O)[O-])c2cccnc2c1Oc1ccccc1O,?,-5%,-8%,-20%,18µM*,-35%
N/C(=N\NC(=O)c1cccc(F)c1)c1cc2ccccc2oc1=O,3.5µM*,8%,-2%,?,1µM*,28%
Cc1noc(C)c1C(=O)N1CCC2(CCN(Cc3cc(C(F)(F)F)cc(C(F)(F)F)c3)CC2)CC1,4%,·,·,·,-37%,·
COC(=O)NC(CCc1ccccc1)C(C(C)=O)C(=O)OC (stereo unspecified),13%,·,·,·,29%,·
COc1cc(/C=N/Nc2ccc(C(=O)O)cc2)ccc1O,2.2µM*,-7%,-9%,?,2.8µM*,15%
Cc1ccc(N=Nc2ccc(O)cc2)c(Br)c1,?,-7%,-14%,?,2.8µM*,-33%
O=C(NN=C1CCCC1)c1cccs1,?,-2%,2%,?,?,2%
CCc1ccc(NC(=O)C/C(C)=N/NC(=O)COc2ccccc2C)cc1,16%,0%,5%,-17%,-32%,-14%
COc1ccc(N2C(=O)CC(Sc3nc4ccccc4s3)C2=O)cc1 (stereo unspecified),?,-2%,-8%,3%,5µM*,16%
SMILES,VP16 counter,uPA generation,Mito fusion act,Chronic BCR inh,RORgamma inh,Integrin act MD
Cc1cc2cc(CNC(=S)Nc3ccc(OC(F)F)cc3)ccc2[nH]1,22µM*,6%,-5%,?,13µM*,5%
NC(=O)n1c(O)c(C(=O)c2cccs2)c2cc(Cl)ccc21,-3%,·,·,·,-8%,·
COc1ccc(/C=N/NC(=S)Nc2cc(S(=O)(=O)N3CCOCC3)ccc2N2CCOCC2)cc1O,?,-12%,-1%,?,?,-21%
O=C(NNC(=S)Nc1ccc(Br)cc1)c1ccc(N2CCOCC2)c([N+](=O)[O-])c1,13µM*,6%,?,12%,13µM*,3%
Cc1cnc(C(=O)Nc2cccc3cccnc23)cn1,0.2µM*,-11%,-3%,-4%,0.079µM*,-59%
Cc1nccn1CC(=O)N/N=C/c1ccccc1O,?,-2%,-1%,?,4µM*,-21%
O=C(NCc1cccnc1)c1cc(-c2ccccc2)on1,16%,-21%,-1%,?,19%,7%
CCCCn1c(N)c(N(CC(C)C)C(=O)C2=COCCO2)c(=O)[nH]c1=O,·,0%,0%,1%,·,-15%
Cc1cc(C)n(-c2nc(C)nc(NCc3ccccc3)n2)n1,5.6µM*,-6%,1%,?,1.6µM*,-8%
CN1CC[C@@]2(CCCN(C(=O)c3cc(C(F)(F)F)cc(C(F)(F)F)c3)C2)C1,7%,·,·,·,-5%,·
CCOCCCn1c(=S)[nH]c2cc(C(=O)N3CCN(c4ccccc4)CC3)ccc2c1=O,?,-1%,-2%,9%,13µM*,-12%
O=C(N/N=C/c1ccc(OC(=O)c2ccc(Br)cc2)cc1)c1ccncc1,-1%,2%,-11%,-1%,14%,5%
O=C(O)c1ccc2nc(-c3ccccc3)sc2c1,2.5µM*,-3%,27%,?,?,-3%
COn1c(-n2nc(C)cc2C)nc2ccccc2c1=O,7.1µM*,-1%,-5%,-2%,7.9µM*,3%
Cc1ccc2nc(C)c(C(=O)N/N=C/c3cccs3)cc2c1,0%,-4%,-9%,-1%,16%,-22%
Cc1ccc(NC(=O)COC(=O)CC2CC3CCC2C3)cc1S(=O)(=O)N1CCOCC1 (stereo unspecified),·,-2%,·,-8%,·,-12%
O=S(=O)(NCCc1csc2nc(-c3ccc(F)cc3)nn12)c1ccc(Oc2ccccc2)cc1,·,·,·,6%,·,·
CCCN1CCC(=O)N(C(CSc2ccc(Br)cc2)CC(C)C)CC1 (stereo unspecified),-8%,·,·,·,-2%,·
CCOc1ccc(OCC)c(NC(=O)CCCN2C(=S)NC(C)(C)CC2C)c1 (stereo unspecified),6.3µM*,-9%,-7%,-19%,6.3µM*,-2%
CCC(=O)c1cn(CC(=O)Nc2c(C)cccc2C)c2ccccc12,4%,3%,3%,-2%,-3%[1.91 µM],-31%
CNC(=S)N/N=C/c1cc(Br)cc(Br)c1O,3.2µM*,-7%,10%,?,3.2µM*,-12%
COc1cc(/C=N/NC(N)=S)ccc1OCC(=O)Nc1ccc(C)c(C)c1,?,-1%,9%,·,11µM*,1%
CCOC(=O)COc1cccc2c(=O)n(CC(=O)NCc3ccccc3)ccc12,-8%,0.2µM*,0%,?,1%,-39%
